In PubChem BioAssay:
Results filed as inconclusive are left out. Activity calls are given as the source filed them.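 Rule for the calls, unless noted: active = Her2 level under about 52% in both replicate screens, with viability over 70% of control (limit read from the data); inconclusive = Her2 under the limit in one screen only, or viability under 70%; inactive = Her2 level above the set limit.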

Experiments:
[1] = Her2 expression decrease, cell viability multiplex – SKBR3 breast tumor cells, AlphaScreen, ATP viability, primary screen (AID 461); details: SKBR3 Her2 protein level, 18-24 h, measured here: SKBR3 viability, ATP luminescence, at 10 µM;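 for Her2 level: lower value means less Her2 protein in the cells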;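 for viability: percent of carrier control wells set as 100% viability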
[2] = molecular target: Receptor tyrosine-protein kinase erbB-2 (Homo sapiens) (UniProt P04626); test: as above; details: 18-24 h, at 10 µM, stronger effect = lower value
[3] = reduced viability of SK-BR-3 breast cancer cells – cell-based, 24 h, human, pilot screen (AID 572;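 active = viability at or below 10% of carrier control in both of two separate runs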;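 note: compound exposure lasted between 18 and 24 h rather than exactly 24 h; 100% = carrier-treated control wells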); details: SK-BR-3 viability, CellTiter-Glo luminescence, at 10 µM, stronger effect = lower value
[4] = HUVEC growth inhibition – cell-based, human, primary screen (AID 575;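 active = viability at or below 30% in both replicate assays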;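 note: 100% = median of untreated cell wells with 0.1% DMSO on each plate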); details: HUVEC proliferation, CellTiter-Glo luminescence, 72 h; at 10 µM; stronger effect = lower value
[5] = H69AR cell proliferation blockers – human, duplicate replicates, primary screen (AID 580;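 active = viability at or under a set limit in both replicates, limit being median viability minus 3 SD, cut at about 48% in these data, passing the limit was not always enough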;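 note: 100% = mean luminescence of untreated wells and 0% = no signal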); details: H69AR lung tumor cells viability, ATP luminescence, 72 h; at 10 µM; stronger effect = lower value
[6] = MRP1 drug-resistance reversers in H69AR cells – cell-based, doxorubicin co-treatment, pilot screen (AID 601;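 active = viability loss from added drug above about 55%, and viability with drug at most 40%, in both replicates, limit read from the data, passing the limit was not always enough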); details: CellTiter-Glo, 72 h, at 10 µM; for differential viability (reversal): stronger effect = higher value
[7] = yeast transport mutant growth inhibition pilot in 384-well plates, post-Golgi transport modulator project (AID 636; in the data active = inhibition above about 31%); details: absorbance 615 nm, about 18 h, stronger effect = higher value
[8] = growth suppression of yeast trafficking mutant, preliminary HTS, modulators of trafficking downstream of Golgi apparatus project, 1536-format plate, OD 615 nm (AID 637; in the data active = inhibition above about 30%); details: yeast transport mutant growth, absorbance 615 nm, 18 h; stronger effect = higher value
[9] = S. cerevisiae growth inhibition in permissive medium (OD615), pilot counter-assay for S. cerevisiae lifespan shortening project, permissive growth control (AID 705;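 active = growth inhibition above 25% in both replicates, a cutoff set 3 SD above the mean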); details: OD615, 24 h, at 10 µM, stronger effect = higher value
[10] = S. cerevisiae growth inhibition in restrictive medium, OD615, pilot screen, restrictive growth control, yeast lifespan reduction project (AID 706;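 active = growth inhibition above a set limit, 3 SD over mean compound inhibition, in both replicates, cut at about 43% in these data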;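 note: modified DeaD lifespan yeast strain shifted to restrictive glucose medium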); details: OD615, 48 h, at 10 µM, stronger effect = higher value
[11] = doxorubicin toxicity protection in MRP-1 cells – H69AR cells, CellTiter-Glo, duplicate, MRP-1 activator project, pilot screen (AID 807;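 active = viability increase at or above a cutoff of the median across tested compounds plus 3 SD, cut at about 8.5% in these data, passing the limit was not always enough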;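 note: compound pretreatment 18-22 h then 72 h combined with doxorubicin; 0% = doxorubicin alone and 100% = vehicle without doxorubicin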); details: H69AR viability with doxorubicin, CellTiter-Glo luminescence; at 10 µM; stronger effect = higher value
[12] = viability of HCT116 without oncogenic beta-catenin – human colon tumor cells, pilot screen (AID 823;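 active = cell viability at or below a set limit in both duplicate runs, the limit being the all-compound median minus 4 SD, cut at about 23% in these data, passing the limit was not always enough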;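 note: 0% = wells killed by 20 µM Hyamine and 100% = untreated DMSO cell wells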); details: HCT116 beta-catenin knockout viability, CellTiter-Glo, 60 h; at 10 µM; stronger effect = lower value
[13] = viability of PTEN-null HCT116 cells – cell-based, HCT116 clonal line, CellTiter-Glo, pilot screen (AID 824;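 active = viability at or below 27.92% in each of two runs, the all-compound median minus 4 SD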;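 note: 0% = 20 µM Hyamine control and 100% = vehicle cell control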); details: HCT116 PTEN-deleted viability, 60 h, at 10 µM, stronger effect = lower value
[14] = RAM pathway blockade in budding yeast – dse1pr::URA3 reporter, 5-FOA selection, pilot screen (AID 869;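 active = inhibition over a set limit, the all-compound mean plus 3 SD, in both replicate runs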;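 note: 0% = DMSO wells with no growth and 100% = 10 µM 1-NA-PP1 with full growth; RAM network block rescues cells from 5-FOA so hits raise OD615 growth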); details: S. cerevisiae dse1pr::URA3 5-FOA growth, OD615, 2 d; at 10 µM; stronger effect = higher value; strain carries analog-sensitive mutant Cbk1 kinase
[15] = RAM signaling pathway blockade in yeast – S. cerevisiae, Pdr1DBD-CYC8 efflux-inhibited sensitized strain, primary screen (AID 1298;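 active = RAM network inhibition above 8.4% in each of two replicates, 3 SD over the compound average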;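 note: 0% = DMSO untreated cells without growth and 100% = 10 µM 1-NA-PP1 full growth; higher means more yeast growth rescued from 5-FOA killing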); details: S. cerevisiae cbk1-as DSE1-URA3 strain, 5-FOA growth OD615, 2 d; at 50 µM; stronger effect = higher value
[16] = H69AR cells + 2 uM doxorubicin, measured here: viability with 2 uM doxorubicin, stronger effect = lower value
[17] = H69AR cells, compound alone cytotoxicity

Sequence of Receptor tyrosine-protein kinase erbB-2 (Homo sapiens) (P04626 whole entry, looked up): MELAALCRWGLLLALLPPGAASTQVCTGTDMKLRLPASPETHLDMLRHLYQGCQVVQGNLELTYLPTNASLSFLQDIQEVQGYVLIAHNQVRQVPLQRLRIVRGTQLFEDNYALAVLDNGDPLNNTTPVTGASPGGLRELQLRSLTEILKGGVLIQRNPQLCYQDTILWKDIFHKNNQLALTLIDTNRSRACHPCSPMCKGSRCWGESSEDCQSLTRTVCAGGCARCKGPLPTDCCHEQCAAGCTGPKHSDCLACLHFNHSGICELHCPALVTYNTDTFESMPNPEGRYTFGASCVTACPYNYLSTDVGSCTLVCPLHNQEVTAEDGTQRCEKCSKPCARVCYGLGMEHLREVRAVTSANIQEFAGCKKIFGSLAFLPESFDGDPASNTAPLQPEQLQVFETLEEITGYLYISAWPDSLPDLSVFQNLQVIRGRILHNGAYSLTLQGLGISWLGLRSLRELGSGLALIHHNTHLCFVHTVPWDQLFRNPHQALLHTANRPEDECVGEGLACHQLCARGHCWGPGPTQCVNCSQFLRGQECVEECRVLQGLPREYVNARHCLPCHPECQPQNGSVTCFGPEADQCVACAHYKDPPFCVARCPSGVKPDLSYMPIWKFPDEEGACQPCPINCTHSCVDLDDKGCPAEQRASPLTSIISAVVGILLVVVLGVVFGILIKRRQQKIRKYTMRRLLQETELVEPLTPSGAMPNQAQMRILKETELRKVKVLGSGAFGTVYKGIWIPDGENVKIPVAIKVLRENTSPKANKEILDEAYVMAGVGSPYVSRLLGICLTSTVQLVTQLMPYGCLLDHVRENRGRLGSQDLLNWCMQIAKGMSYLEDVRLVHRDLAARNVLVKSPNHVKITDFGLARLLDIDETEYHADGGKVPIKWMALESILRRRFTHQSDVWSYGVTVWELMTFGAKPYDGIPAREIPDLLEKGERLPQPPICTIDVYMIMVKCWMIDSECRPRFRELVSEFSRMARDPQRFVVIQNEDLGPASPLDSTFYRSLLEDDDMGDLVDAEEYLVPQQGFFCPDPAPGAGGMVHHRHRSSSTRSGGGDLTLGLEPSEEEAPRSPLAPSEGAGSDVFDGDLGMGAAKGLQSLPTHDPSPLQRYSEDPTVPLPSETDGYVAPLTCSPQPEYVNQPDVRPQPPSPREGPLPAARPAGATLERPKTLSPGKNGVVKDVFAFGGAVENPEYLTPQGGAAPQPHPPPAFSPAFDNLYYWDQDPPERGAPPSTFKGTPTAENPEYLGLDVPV

CC1=C(C(=O)OCc2ccccc2)C(c2ccco2)n2ncnc2N1 (stereo not given)
98.5%: viability [1]
112%: viability [6, 17]
88.7%: viability [6, 16]
inactive: Her2 level [2] 95% | viability [3] 98.5% | viability [4] 87.1% | viability [5] 112% | differential viability (reversal) ([6]; H69AR cells + 2 uM doxorubicin) 23% | inhibition [7] -2.95% | inhibition [8] 2.67% | growth inhibition [9] 3.25% | growth inhibition [10] -3.8% | viability increase [11] -2.11% | viability [12] 92.8% | viability [13] 89% | inhibition [14] 0.83% | RAM network inhibition [15] 1.02%

COc1ccccc1CNC(=O)CCn1c(=O)[nH]c2ccsc2c1=O
inactive: Her2 level [2] 102% | viability [3] 97.5% | viability [4] 114% | viability [5] 93.9% | differential viability (reversal) ([6]; H69AR cells + 2 uM doxorubicin) 4.96% | inhibition [7] -7.97% | inhibition [8] 2.17% | growth inhibition [9] -21% | growth inhibition [10] -14.4% | viability increase [11] -0.23% | viability [12] 101% | viability [13] 99.4% | inhibition [14] 1.01% | RAM network inhibition [15] 4.41%
88.9%: viability [6, 16]
93.9%: viability [6, 17]
97.5%: viability [1]

O=C(O)c1ccccc1S(=O)(=O)NCC(O)COc1ccc(Br)cc1 (stereo not given)
102%: viability [1]
93.6%: viability [6, 16]
99.9%: viability [6, 17]
inactive: Her2 level [2] 84.5% | viability [3] 102% | viability [4] 119% | viability [5] 99.9% | differential viability (reversal) ([6]; H69AR cells + 2 uM doxorubicin) 6.29% | inhibition [7] -2.47% | inhibition [8] -1.17% | growth inhibition [9] -17.1% | growth inhibition [10] -22.2% | viability increase [11] 0.84% | viability [12] 97.9% | viability [13] 100% | inhibition [14] 1.09% | RAM network inhibition [15] 7.5%

O=c1c(-c2ccccc2)coc2c(CN3CCOCC3)c(O)ccc12
100%: viability [6, 16]
110%: viability [1]
99%: viability [6, 17]
inactive: Her2 level [2] 105% | viability [3] 110% | viability [4] 96.4% | viability [5] 99% | differential viability (reversal) ([6]; H69AR cells + 2 uM doxorubicin) -1.39% | inhibition [7] 0.95% | inhibition [8] -7.87% | growth inhibition [9] -9.23% | growth inhibition [10] 4.11% | viability increase [11] -4.13% | viability [12] 91.7% | viability [13] 99.7% | inhibition [14] 0.58% | RAM network inhibition [15] -0.61%

CCCCOCCCNC(=O)COc1ccccc1
94.1%: viability [6, 17]
103%: viability [1]
inactive: Her2 level [2] 104% | viability [3] 103% | viability [4] 102% | viability [5] 94.1% | differential viability (reversal) ([6]; H69AR cells + 2 uM doxorubicin) -2.32% | inhibition [7] -5.54% | inhibition [8] -2.46% | growth inhibition [9] -2.82% | growth inhibition [10] -5.04% | viability increase [11] -1.43% | viability [12] 94.5% | viability [13] 97.5% | inhibition [14] 0.215% | RAM network inhibition [15] -0.62%
96.4%: viability [6, 16]

Oc1c(C(c2ccccc2)N2CCc3ccccc3C2)sc2ncnn12 (stereo not given)
inactive: Her2 level [2] 82.5% | viability [3] 87.5% | viability [4] 74.4% | viability [5] 85% | differential viability (reversal) ([6]; H69AR cells + 2 uM doxorubicin) -0.02% | inhibition [7] -2.69% | inhibition [8] -2% | growth inhibition [9] 7.92% | growth inhibition [10] 8.2% | viability increase [11] 3.99% | viability [12] 97.1% | viability [13] 93.3% | inhibition [14] 1.78% | RAM network inhibition [15] 4.48%
87.5%: viability [1]
85.1%: viability [6, 16]
85%: viability [6, 17]

COc1ccc(-c2cnc(SCC(=O)Nc3ccc4c(c3)OCO4)n2Cc2ccco2)cc1
inactive: Her2 level [2] 70.5% | viability [3] 102% | viability [4] 76.9% | viability [5] 83.4% | differential viability (reversal) ([6]; H69AR cells + 2 uM doxorubicin) -9.64% | inhibition [7] 0.39% | inhibition [8] -6.03% | growth inhibition [9] 1.77% | growth inhibition [10] 10.1% | viability increase [11] -3.05% | viability [12] 67.4% | viability [13] 67.4% | inhibition [14] 1.66% | RAM network inhibition [15] 0.61%
93.1%: viability [6, 16]
102%: viability [1]
83.4%: viability [6, 17]

CC1CCN(C(=O)Cn2cc3c(n2)CCCC3)CC1
101%: viability [6, 16]
96.4%: viability [6, 17]
97%: viability [1]
inactive: Her2 level [2] 116% | viability [3] 97% | viability [4] 97.1% | viability [5] 96.4% | differential viability (reversal) ([6]; H69AR cells + 2 uM doxorubicin) -4.43% | inhibition [7] 6.67% | inhibition [8] -4.5% | growth inhibition [9] -7.6% | growth inhibition [10] -2.46% | viability increase [11] 0.91% | viability [12] 100% | viability [13] 99.9% | inhibition [14] 0.615% | RAM network inhibition [15] 3.48%

O=C1CC(c2cccnc2)c2cc3c(cc2N1)OCO3 (stereo not given)
85.7%: viability [6, 16]
99.5%: viability [1]
104%: viability [6, 17]
inactive: Her2 level [2] 108% | viability [3] 99.5% | viability [4] 88.7% | viability [5] 104% | differential viability (reversal) ([6]; H69AR cells + 2 uM doxorubicin) 18.4% | inhibition [7] -0.13% | inhibition [8] -9.18% | growth inhibition [9] -2.55% | growth inhibition [10] 1.1% | viability increase [11] -1.75% | viability [12] 105% | viability [13] 99.8% | inhibition [14] 1.17% | RAM network inhibition [15] 0.51%

CC(=O)Nc1cccc(NC(=O)c2ccco2)c1
91.5%: viability [6, 17]
94%: viability [1]
inactive: Her2 level [2] 94% | viability [3] 94% | viability [4] 108% | viability [5] 91.5% | differential viability (reversal) ([6]; H69AR cells + 2 uM doxorubicin) -0.085% | inhibition [7] -2.21% | inhibition [8] -11.7% | growth inhibition [9] -5.76% | growth inhibition [10] -3.89% | viability increase [11] -4.18% | viability [12] 99.6% | viability [13] 98.1% | inhibition [14] 1.83% | RAM network inhibition [15] 0.76%
91.6%: viability [6, 16]
